Compounds with a hit are over-represented: about 12% of the library has one in this group of screens.
NS1 function inh – influenza NS1 inhibition; Potency, µM (highest dose often 46.1 µM); 270,000 tested, 0.4% active; AID 2326; further: actives are rising curves; nearly all actives have a fitted effect of over 50% in size
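Compounds were scored for reversing the slow growth caused by influenza A NS1 in S. cerevisiae, measured by optical density at 600 nm. Assay medium contained 2% galactose at pH 6.0; NS1-free yeast of the same strain were the positive control.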
SARS PLP yeast – SARS-CoV PLP inhibition in yeast; S. cerevisiae expressing SARS-CoV PLpro, growth rescue; Potency, µM (highest dose often 32.9 µM), usual class: activators; 330,000 tested, 0.19% active; AID 485353; further: nearly all actives have a fitted effect of over 55% in size
Shiga inhibitor – inhibitors of Shiga toxin in Vero cells. Vero cells, Shiga toxin protein synthesis inhibition reporter. inhibition, % at 38.7 µM. 290,000 tested, 9.2% active; in the data active means inhibition mostly above about 28%, no sharp cut-off; inactive means mostly below about 43%
Cycloheximide cs – counter-screen hit for Shiga toxin inhibitors, cycloheximide; max response, %; 300,000 tested, 12% active; AID 2314; cell reporter, cycloheximide protein synthesis inhibition counterscreen; in the data active means max response mostly above about 13%, no sharp cut-off; inactive means mostly below about 14%; further: read at 38.3 µM for the half of the compounds with a filed dose
Of the large screens only hits and unclear results are named; the others gave an inactive call. Unless noted, the call rests on the fitted dose curve.

CC(=O)OCCCN1c2ccccc2Nc2nnc(-c3ccccc3)cc21	Shiga inhibitor 68, Cycloheximide cs 36
O=C(COC(=O)c1ccc([N+](=O)[O-])o1)NCc1ccccc1	none (no result: NS1 function inh, Shiga inhibitor, Cycloheximide cs)
COc1ccc(CNc2nc3nc4c(c(=O)n3[nH]2)CCC4)cc1	none
Cc1ccc(N=C(N)N=C(N)N)c(C)c1	none
CCN(CC)c1ccc(NC(=O)COC(=O)/C=C/c2nc3ccccc3s2)cc1	Cycloheximide cs 14
Cc1ccc(C2C(C=Nc3c(C)n(C)n(-c4ccccc4)c3=O)=C(c3ccccc3)Oc3ccccc32)cc1 (stereo not given)	none
N#Cc1nc(-c2ccccc2)oc1NCC1CCCO1 (stereo not given)	none
CC(C)c1ccc(C2CC(c3ccc(Br)cc3)=NN2C(N)=S)cc1 (stereo not given)	Shiga inhibitor active
Cc1nc(-c2cc(-c3nc(-c4ccc(C(F)(F)F)cc4)no3)no2)cs1	none
Cc1cc(C)cc(N(CC(=O)NC2CCCCC2)C(=O)CCCC(=O)Nc2ccccn2)c1	none
O=C(NC(=S)N1CCCc2ccccc21)c1ccc([N+](=O)[O-])cc1	Shiga inhibitor 58.5, Cycloheximide cs 47.4
CCOC(=O)C1CCN(C(=O)c2ccc(N3CCOCC3)c([N+](=O)[O-])c2)CC1	none (no result: NS1 function inh, Shiga inhibitor, Cycloheximide cs)
Cc1ccc(CNc2ccc([N+](=O)[O-])cc2C(N)=O)cc1	none (no result: NS1 function inh, Shiga inhibitor, Cycloheximide cs)
CN(C)S(=O)(=O)c1cccc(NC(=O)CSc2cccc3cccnc23)c1	none
C[C@H](NC(=O)c1ccc(Cl)cc1)C(=O)NNC(=O)c1cccs1	none (no result: NS1 function inh, Shiga inhibitor, Cycloheximide cs)
Cc1cc(C(=O)NCC(c2ccco2)N(C)C)ccc1[N+](=O)[O-] (stereo not given)	Cycloheximide cs 8.9
Cc1cc(=O)[nH]c(-n2nc(C)c(Oc3ccccc3O)c2C)n1	none
O=C(Nc1ccc2c(c1)OCO2)c1cc(-c2cccc(O)c2)on1	Shiga inhibitor 111.1, Cycloheximide cs 48.3
COC(=O)Cn1c(C)nc2c(sc3nc(C)cc(C)c32)c1=O	Shiga inhibitor 111.2, Cycloheximide cs 48.7
O=C(c1cc2c(=O)n3ccccc3nc2s1)N1CCc2ccccc2C1	Cycloheximide cs 11 (no result: NS1 function inh)
CN(C)CCN(C(=O)c1cc(Cl)sc1Cl)c1nc2ccc(F)cc2s1	none
COC1CCCN(C(=O)c2ccc3oc(Cc4ccc(Cl)cc4)nc3c2)C1 (stereo not given)	none
Cc1ccnc(NC(=O)CNC(=O)COc2ccccc2)c1	none (no result: NS1 function inh, Shiga inhibitor, Cycloheximide cs)
Cc1ccc(C2CCN(C(=S)NC(C)C)C2)cc1 (stereo not given)	Shiga inhibitor 64.1 (no result: NS1 function inh)
Cc1c2cnn(CC(=O)N3CCC4(CC3)OCCO4)c(=O)c2c(C)n1Cc1ccccc1	none
CCN(CC(=O)NCc1cccs1)C(=O)c1ccc(S(=O)(=O)Nc2ccccc2OC)cc1	none (no result: NS1 function inh, Shiga inhibitor, Cycloheximide cs)
Cc1cc(OCC(=O)N2CCc3ccccc3C2)c(C)cc1Br	Shiga inhibitor 40.5, Cycloheximide cs 26.6
Cn1c(CN2CCN(c3ccc(Cl)cc3)CC2)nc2ccccc21	SARS PLP yeast 8.9µM
O=C(N/N=C/C(Cl)=C/c1ccccc1)c1cnccn1	Shiga inhibitor 57
CCn1cnc2sc(C(=O)Oc3cccc(C)c3)c(C)c2c1=O	Shiga inhibitor 79, Cycloheximide cs 29 (no result: NS1 function inh)
CCOC(=O)c1ccc(NC(=O)Cn2ncc(Cl)c(Cl)c2=O)cc1	none
CCN(CC)CCN(C(=O)c1ccc2c(c1)CCCC2)c1nc2ccc(F)cc2s1	none (no result: NS1 function inh)
CC1CN(C(=O)COC(=O)Cc2ccc(Cl)cc2)CC(C)O1 (stereo not given)	none (no result: NS1 function inh, Shiga inhibitor, Cycloheximide cs)
CC(C)c1ccc(OC(=O)NCCO)cc1	Shiga inhibitor 44, Cycloheximide cs 15
Cc1cc(C=C2C(=O)N(C)C(=O)N(C)C2=O)c(C)n1-c1ccccc1	Shiga inhibitor 53, Cycloheximide cs 25 (no result: NS1 function inh)
Cc1c(NC=C(C#N)C#N)c(=O)n(-c2ccccc2)n1C	none
Cc1cc(C)cc(NS(=O)(=O)c2c(C)[nH]c(=O)[nH]c2=O)c1	none
CCOc1c2ccc(C(=O)NCCCCc3ccccc3)cc2nn1CC	none
Cc1ccc(NC(=O)c2cc(-c3ccc(F)cc3)on2)cc1C	Cycloheximide cs 20.3 (no result: NS1 function inh)
CC1CCN(S(=O)(=O)c2cccc(C(=O)Nc3ccccc3)c2)CC1	none
C/C(CC(=O)Nc1ccc(N(C)C)cc1)=N\NC(=O)c1ccc([N+](=O)[O-])cc1	Cycloheximide cs 18 (no result: SARS PLP yeast)
O=C(NC1CCCCCC1)c1c(O)c2ccccc2[nH]c1=O	Shiga inhibitor 84, Cycloheximide cs 25
Cc1cccc(NC(=S)N2CCC(NC(=O)c3ccco3)CC2)c1	none
CCC(=O)Nc1ccc(C(=O)CSc2nc3ccc(C)cc3[nH]2)cc1	Cycloheximide cs 19
CC1CCN(C(=O)CSCc2ccc(Cl)cc2)CC1	Cycloheximide cs 34.9
C[C@H](NC(=O)[C@@H]1Cc2ccccc2CN1)C(=O)Nc1ccc2c(c1)OCCO2	Shiga inhibitor 51, Cycloheximide cs 36
C(=N\NC1=Nc2cccc3cccc1c23)/c1ccccn1	Shiga inhibitor 97, Cycloheximide cs 53 (no result: NS1 function inh)
N#Cc1ccc(COc2ccc(CCO)cc2-n2nc3ccccc3n2)cc1	none
O=[N+]([O-])c1ccc(-n2cnc3ccccc32)c([N+](=O)[O-])c1	none (no result: NS1 function inh)
N/C(=N\OC(=O)c1ccccc1)c1ccncc1	Shiga inhibitor 87, Cycloheximide cs 46
CC(=O)c1ccc(NC(=O)C(C)OC(=O)c2ccc3c(c2)nc(C)n3-c2ccccc2)cc1 (stereo not given)	Shiga inhibitor 45, Cycloheximide cs 29
C=CCn1c(SCc2ccc(C(=O)Nc3ccccc3)cc2)nnc1-c1ccccc1	Cycloheximide cs 19
CC1CCc2c(sc3nc(C4CC4)nc(SCC(=O)NCc4ccco4)c23)C1 (stereo not given)	none (no result: SARS PLP yeast, Shiga inhibitor, Cycloheximide cs)
O=C(Cn1nnc(-c2ccc(NC(=O)c3ccccc3F)cc2)n1)NCc1ccc(F)cc1	none
C/C(=N\NC(=S)NCc1ccccc1)c1cccs1	Shiga inhibitor 135, Cycloheximide cs 35 (no result: NS1 function inh)
COC(=O)c1ccc(C(=O)OCc2nc3cc4ccccc4cc3[nH]2)cc1	Shiga inhibitor 14, Cycloheximide cs 29
OC1(c2ccccc2F)CCN(Cc2nnnn2CCc2ccccc2)CC1	none
CCOc1ccc(N=Cc2c(O)cc(C)oc2=O)cc1	none
O=C(OCC(=O)N1CCN(C(=O)c2ccco2)CC1)c1ccccc1NCCO	none (no result: NS1 function inh, Shiga inhibitor, Cycloheximide cs)
COc1cccc(C2CCCN2Cc2nc(-c3sccc3C)oc2C)c1 (stereo not given)	none
COc1ccc(NC(=O)c2cc(-c3cccs3)on2)cc1	Shiga inhibitor 72.7, Cycloheximide cs 29.0
O=S(=O)(NCC1COc2ccccc2O1)c1ccccc1F (stereo not given)	none (no result: NS1 function inh, Shiga inhibitor, Cycloheximide cs)
O=C(Nc1ccc(C(=O)NCC2CCN(Cc3ccccc3F)CC2)cc1)C1=CSCCO1	Cycloheximide cs 14.4
CCC(COC)NC(=O)c1ccc(OC)c(OC2CCN(C(C)=O)CC2)c1 (stereo not given)	SARS PLP yeast inconclusive
COC(=O)c1ccc(-c2nc3cc(N)ccc3o2)cc1	Shiga inhibitor 38.2, Cycloheximide cs 17.5
O=C1NC2(CCCCCC2)C(=O)N1Cc1ccc(Br)cc1	none
CN(C)/C=C1\N=C(c2ccc3c(c2)OCO3)OC1=O	Shiga inhibitor 64, Cycloheximide cs 27
N/C(=N\OC(=O)Cc1ccccc1)c1ccc([N+](=O)[O-])cc1	Shiga inhibitor 42, Cycloheximide cs 30

Assay outcomes as filed in PubChem.
